PubChem BioAssay (Tox21)
Records with an inconclusive call do not appear. Calls of active or inactive are those of the source. Unless noted, the call rests on the fitted dose curve.

Key:
[1] = target: Peroxisome proliferator-activated receptor delta (Homo sapiens) (UniProt Q03181); test: qHTS assay to identify small molecule agonists of the peroxisome proliferator-activated receptor delta (PPARd) signaling pathway (AID 743212); further: on the % scale 0 is the no-effect control and ±100 the full control effect
Chain of Peroxisome proliferator-activated receptor delta (Homo sapiens) (Q03181 whole entry, looked up): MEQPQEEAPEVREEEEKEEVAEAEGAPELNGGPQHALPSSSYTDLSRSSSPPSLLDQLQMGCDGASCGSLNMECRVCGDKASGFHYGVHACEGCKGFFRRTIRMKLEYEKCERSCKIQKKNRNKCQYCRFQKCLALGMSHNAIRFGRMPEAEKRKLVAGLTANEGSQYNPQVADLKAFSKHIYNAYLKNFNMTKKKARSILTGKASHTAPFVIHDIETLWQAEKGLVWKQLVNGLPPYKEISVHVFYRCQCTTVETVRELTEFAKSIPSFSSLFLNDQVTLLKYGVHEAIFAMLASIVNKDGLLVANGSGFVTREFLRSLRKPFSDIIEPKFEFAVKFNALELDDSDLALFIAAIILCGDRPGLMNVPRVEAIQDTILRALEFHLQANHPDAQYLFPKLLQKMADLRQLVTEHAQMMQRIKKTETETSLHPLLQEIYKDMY
Summary of the method: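 Quantitative high-throughput agonist screen in a HEK293H beta-lactamase reporter line under UAS control. Compounds in DMSO, at 37 C. Fluorescence read after 2 h with FRET substrate at room temperature.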

[2] = qHTS assay to identify small molecule antagonists of the peroxisome proliferator-activated receptor delta (PPARd) signaling pathway - cell viability counter screen (AID 743213; active means well fitted curve in the direction sought with a large enough effect in the repeat runs; an effect the other way counts as inactive or inconclusive; further: on the % scale 0 is the no-effect control and ±100 the full control effect; nearly all actives have a fitted effect of over 50% in size)
Summary of the method: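 CellTiter-Glo was added to PPARd-bla HEK293H wells following 17 h compound treatment in the presence of 300 nM L165041. Luminescence was recorded after 30 min at room temperature.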

[3] = target: Bile acid receptor (Homo sapiens) (UniProt Q96RI1); test: qHTS assay to identify small molecule antagonists of the farnesoid-X-receptor (FXR) signaling pathway (AID 743217; active means well fitted inhibition curve with a large enough effect in the signal ratio in the repeat runs, not every such curve was filed as active; the % refers to the signal ratio; further: on the % scale 0 is the no-effect control and ±100 the full control effect)
Chain of Bile acid receptor (Homo sapiens) (Q96RI1 whole entry, looked up): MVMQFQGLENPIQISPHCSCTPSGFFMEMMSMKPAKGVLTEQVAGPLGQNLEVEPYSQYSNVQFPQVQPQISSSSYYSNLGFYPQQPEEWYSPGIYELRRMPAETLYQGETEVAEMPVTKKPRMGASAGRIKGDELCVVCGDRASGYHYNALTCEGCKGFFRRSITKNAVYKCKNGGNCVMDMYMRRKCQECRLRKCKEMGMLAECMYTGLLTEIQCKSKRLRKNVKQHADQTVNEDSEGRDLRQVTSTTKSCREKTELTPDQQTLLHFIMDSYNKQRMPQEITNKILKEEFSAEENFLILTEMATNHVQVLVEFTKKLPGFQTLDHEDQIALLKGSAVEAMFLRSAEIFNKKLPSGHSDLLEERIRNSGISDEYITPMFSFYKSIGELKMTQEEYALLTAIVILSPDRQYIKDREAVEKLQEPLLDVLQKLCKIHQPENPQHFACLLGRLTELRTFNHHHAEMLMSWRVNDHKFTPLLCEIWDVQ
Summary of the method: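 In this cell-based antagonist screen, inhibition of CDCA-driven (50 uM final) UAS-beta-lactamase expression in HEK 293T cells was measured by FRET fluorescence following 16 h compound exposure at 37 °C.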

[4] = qHTS assay to identify small molecule agonists of the farnesoid-X-receptor (FXR) signaling pathway - cell viability counter screen (AID 743218; active means well fitted curve in the direction sought with a large enough effect in the repeat runs; an effect the other way counts as inactive or inconclusive; further: on the % scale 0 is the no-effect control and ±100 the full control effect; nearly all actives have a fitted effect of over 45% in size)
Summary of the method: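 After 16 h at 37 C with test compounds, FXR-bla HEK 293T cells were given LiveBLAzer B/G substrate for 2 h at RT and then CellTiter-Glo; luminescence was taken after 30 min.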

[5] = target: Bile acid receptor (Homo sapiens) (UniProt Q96RI1); test: qHTS assay to identify small molecule agonists of the farnesoid-X-receptor (FXR) signaling pathway (AID 743220; active means well fitted activation curve with a large enough effect in the signal ratio in the repeat runs, not every such curve was filed as active; the % refers to the signal ratio; further: on the % scale 0 is the no-effect control and ±100 the full control effect)
Summary of the method: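 Beta-lactamase reporter under UAS control in GeneBLAzer FXR HEK 293T cells (5000/well) measured with LiveBLAzer FRET substrate after 2 h at room temperature. Compound exposure lasted 16 h at 37C.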

[6] = qHTS assay to identify small molecule antagonists of the farnesoid-X-receptor (FXR) signaling pathway - cell viability counter screen (AID 743221; active means well fitted cell-killing curve with a large enough effect in the repeat runs, not every such curve was filed as active; further: on the % scale 0 is the no-effect control and ±100 the full control effect; nearly all actives have a fitted effect of over 50% in size)
Summary of the method: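 After a 5 h settling period, FXR-bla HEK 293T cells receive compound and chenodeoxycholic acid (50 uM final) and incubate 16 h at 37 C; CellTiter-Glo luminescence, read after 30 min at room temperature, reports cell viability.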

[7] = target: Vitamin D3 receptor (Homo sapiens) (UniProt P11473); test: qHTS assay to identify small molecule agonists of the vitamin D receptor (VDR) signaling pathway (AID 743222); further: on the % scale 0 is the no-effect control and ±100 the full control effect
Chain of Vitamin D3 receptor (Homo sapiens) (P11473 whole entry, looked up): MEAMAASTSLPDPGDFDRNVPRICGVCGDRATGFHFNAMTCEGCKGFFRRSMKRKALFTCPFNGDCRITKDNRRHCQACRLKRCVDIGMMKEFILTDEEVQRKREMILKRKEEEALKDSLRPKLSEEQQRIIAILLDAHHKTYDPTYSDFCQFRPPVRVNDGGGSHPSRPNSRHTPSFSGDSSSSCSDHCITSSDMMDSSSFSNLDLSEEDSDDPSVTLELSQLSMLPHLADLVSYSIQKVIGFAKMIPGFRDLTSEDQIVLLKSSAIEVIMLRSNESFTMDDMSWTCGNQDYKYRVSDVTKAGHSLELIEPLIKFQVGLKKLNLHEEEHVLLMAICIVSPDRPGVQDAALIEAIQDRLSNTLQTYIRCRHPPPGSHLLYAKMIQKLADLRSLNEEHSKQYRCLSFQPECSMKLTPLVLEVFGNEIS
Summary of the method: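 VDR-bla cells were seeded, left 4 h, treated with compounds in DMSO for 16 h, incubated 2 h at RT with B/G FRET substrate, and read for fluorescence.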

[8] = target: Vitamin D3 receptor (Homo sapiens) (UniProt P11473); test: qHTS assay to identify small molecule antagonists of the vitamin D receptor (VDR) signaling pathway (AID 743223; active means well fitted inhibition curve with a large enough effect in the signal ratio in the repeat runs, not every such curve was filed as active; the % refers to the signal ratio; further: on the % scale 0 is the no-effect control and ±100 the full control effect)
Summary of the method: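 Reporter line VDR-bla; stimulus 1alpha,25-(OH)2 vitamin D3, 3 nM final; compound co-addition, 16 h 37C/5% CO2; LiveBLAzer B/G substrate 2 h RT; fluorescence intensity.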

[9] = qHTS assay to identify small molecule agonists of the vitamin D receptor (VDR) signaling pathway - cell viability counter screen (AID 743224; active means well fitted curve in the direction sought with a large enough effect in the repeat runs; an effect the other way counts as inactive or inconclusive; further: series mostly up to about 63 µM; on the % scale 0 is the no-effect control and ±100 the full control effect; nearly all actives have a fitted effect of over 50% in size)
Summary of the method: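 Here cell health was gauged by luminescent ATP detection (CellTiter-Glo, 30 min RT) in VDR-bla cells that had been incubated with test compounds for 16 h at 37C and 5% CO2.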

[10] = qHTS assay to identify small molecule antagonists of the vitamin D receptor (VDR) signaling pathway - cell viability counter screen (AID 743225; active means well fitted curve in the direction sought with a large enough effect in the repeat runs; an effect the other way counts as inactive or inconclusive; further: on the % scale 0 is the no-effect control and ±100 the full control effect; nearly all actives have a fitted effect of over 50% in size)
Summary of the method: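 Parallel cytotoxicity test: VDR-UAS-bla HEK 293T, 3 nM (final) 1-alpha,25-dihydroxyvitamin D3 with test compound, 16 h, 37C. Endpoint is CellTiter-Glo luminescence in the same wells.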

[11] = qHTS assay to identify small molecule agonists of the NFkB signaling pathway - cell viability counter screen (AID 1159515); further: series mostly up to about 61 µM; on the % scale 0 is the no-effect control and ±100 the full control effect; nearly all actives have a fitted effect of over 55% in size
Summary of the method: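 5 hr compound treatment of NFkB-bla ME-180 cells (2,000/well, seeded overnight beforehand), followed by reporter substrate for 1.5 hr. CellTiter-Glo added afterward; luminescence after 30 min RT.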

[12] = qHTS assay to identify small molecule agonists of the endoplasmic reticulum stress response signaling pathway (AID 1159516; active means well fitted activation curve with a large enough effect in the signal ratio in the repeat runs, not every such curve was filed as active; the % refers to the signal ratio; further: on the % scale 0 is the no-effect control and ±100 the full control effect)
Summary of the method: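 Reporter HeLa cells (ESRE-beta-lactamase) underwent 5 hr compound incubation at 37 C and 5% CO2 in quantitative HTS format. Detection followed 2 hr of FRET substrate loading at room temperature.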

[13] = qHTS assay to identify small molecule agonists of the endoplasmic reticulum stress response signaling pathway - cell viability counter screen (AID 1159517)
Summary of the method: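 Counter-screen wells were identical to the reporter wells. Cells were plated at 1,500 per well and dosed for 5 hr, then read for luminescence 30 min after CellTiter-Glo addition.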

[14] = qHTS assay to identify small molecule antagonists of the retinoid-related orphan receptor gamma (ROR-gamma) signaling pathway - cell viability counter screen (AID 1159520; active means well fitted curve in the direction sought with a large enough effect in the repeat runs; an effect the other way counts as inactive or inconclusive)
Summary of the method: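 Tet-on ROR gamma CHO cells were given compounds for 2 hr, then doxycycline hyclate at 1 uM final, and incubated 16 hr at 37 C. Viability was measured as ATP content by CellTiter-Glo luminescence.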

[15] = target: Nuclear receptor ROR-gamma (Homo sapiens) (UniProt P51449); test: qHTS assay to identify small molecule antagonists of the retinoid-related orphan receptor gamma (ROR-gamma) signaling pathway (AID 1159521; active means well fitted curve in the direction sought with a large enough effect in the repeat runs; an effect the other way counts as inactive or inconclusive)
Summary of the method: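 Decreased RORE-driven luciferase luminescence indicates antagonism. Tet-on RORγ CHO cells received compound, then 1 uM final doxycycline 2 h later; signal read after 16 h incubation.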

[16] = qHTS assay to identify small molecule agonists of the AP-1 signaling pathway - cell viability counter screen (AID 1159525); further: nearly all actives have a fitted effect of over 55% in size
Summary of the method: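 AP-1-bla ME-180 cells in Opti-MEM with 0.5% dialyzed FBS, compound exposure 5 h at 37 C in 15-point titration. Viability read in the same wells as ATP content by CellTiter-Glo luminescence, normalised to tetra-n-octylammonium bromide and DMSO controls.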

[17] = qHTS assay to identify small molecule agonists of the AP-1 signaling pathway (AID 1159526); further: on the % scale 0 is the no-effect control and ±100 the full control effect
[18] = target: Retinoic acid receptor RXR-alpha (Homo sapiens) (UniProt P19793); test: qHTS assay to identify small molecule agonists of the RXR signaling pathway (AID 1159527); further: on the % scale 0 is the no-effect control and ±100 the full control effect; nearly all actives have a fitted effect of over 35% in size
Chain of Retinoic acid receptor RXR-alpha (Homo sapiens) (P19793 whole entry, looked up): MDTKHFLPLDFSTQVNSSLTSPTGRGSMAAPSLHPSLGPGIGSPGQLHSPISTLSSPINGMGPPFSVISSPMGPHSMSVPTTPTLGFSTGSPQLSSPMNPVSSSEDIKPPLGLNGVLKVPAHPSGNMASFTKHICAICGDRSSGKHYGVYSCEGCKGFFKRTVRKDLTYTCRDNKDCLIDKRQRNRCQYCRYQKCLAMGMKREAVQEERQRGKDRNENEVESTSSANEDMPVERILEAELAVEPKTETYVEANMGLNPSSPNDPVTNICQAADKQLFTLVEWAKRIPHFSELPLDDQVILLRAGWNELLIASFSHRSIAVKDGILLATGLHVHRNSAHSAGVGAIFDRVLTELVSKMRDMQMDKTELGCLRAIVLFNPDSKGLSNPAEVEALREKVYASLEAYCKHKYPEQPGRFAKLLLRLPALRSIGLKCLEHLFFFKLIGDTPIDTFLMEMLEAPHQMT
Summary of the method: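 16 hr incubation of compound-treated RXR-alpha-UAS-bla HEK 293T cells (2% charcoal-stripped FBS, 37 C) preceded a 2 hr room-temperature LiveBLAzer FRET substrate step and blue/green fluorescence measurement.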

[19] = qHTS assay to identify small molecule agonists of the RXR signaling pathway - cell viability counter screen (AID 1159529; active means well fitted curve in the direction sought with a large enough effect in the repeat runs; an effect the other way counts as inactive or inconclusive)
Summary of the method: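 In this parallel viability measure, GeneBLAzer RXR-alpha HEK 293T cells (2% charcoal-stripped FBS) were given a 5 hr preincubation, treated with compounds 16 hr at 37 C, and read by CellTiter-Glo luminescence.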

[20] = target: Peroxisome proliferator-activated receptor delta (Homo sapiens) (UniProt Q03181); test: qHTS assay to identify small molecule antagonists of the peroxisome proliferator-activated receptor delta (PPARd) signaling pathway (AID 743215; active means well fitted inhibition curve with a large enough effect in the signal ratio in the repeat runs, not every such curve was filed as active; the % refers to the signal ratio)
Summary of the method: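 With L165041 present at 300 nM final, compounds were incubated 17 h at 37 C on PPARd UAS-bla HEK293H cells. A FRET-based beta-lactamase substrate was then applied for 2 h at room temperature and fluorescence intensity recorded.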

COCCOCC(OC)OC
inactive: outcome [1] | outcome [2] | outcome [3] | outcome [4] | outcome [5] | outcome [6] | outcome [7] | outcome [8] | outcome [9] | outcome [10] | outcome [11] | outcome [12] | outcome [13] | outcome [14] | Potency [15] | outcome [16] | outcome [17] | Potency [18] | Potency [19]

CCOC(=O)COC(=O)c1ccccc1C(=O)OCC
inactive: outcome [1] | outcome [2] | outcome [20] | outcome [4] | outcome [6] | outcome [7] | outcome [8] | outcome [9] | outcome [10] | outcome [11] | outcome [12] | outcome [13] | outcome [14] | Potency [15] | outcome [16] | outcome [17] | Potency [18] | Potency [19]

CCCCCCC#CC(=O)OC
inactive: outcome [1] | outcome [2] | outcome [20] | outcome [4] | outcome [6] | outcome [9] | outcome [10] | outcome [11] | outcome [12] | outcome [13] | outcome [14] | Potency [15] | outcome [16] | outcome [17] | Potency [18] | Potency [19]

CC(C)C[C@@H](N)C(=O)O
inactive: outcome [1] | outcome [2] | outcome [3] | outcome [5] | outcome [6] | outcome [7] | outcome [8] | outcome [9] | outcome [10] | outcome [11] | outcome [12] | outcome [13] | activity, negative = cytotoxicity [14] 3.47% [at 19 µM] | activity change, negative = inhibition [15] 6.26% [at 19 µM] | viability change, negative = cytotoxic [16] -0.425% [at 15.8 µM] | activation [17] -5.77% [at 15.8 µM] | activation [18] 4.08% [at 15.8 µM] | activity change, negative = cytotoxicity [19] 4.29% [at 15.8 µM]

CC(=O)N[C@H]1[C@H]([C@H](O)[C@H](O)CO)OC(C(=O)O)=C[C@@H]1N=C(N)N
inactive: outcome [1] | outcome [2] | outcome [20] | outcome [4] | outcome [6] | outcome [7] | outcome [9] | outcome [10] | outcome [11] | outcome [12] | outcome [13] | outcome [14] | Potency [15] | outcome [16] | outcome [17] | Potency [18] | Potency [19]

COC(=O)C1=C(C)NC(C)=C(C(=O)OC(C)C)C1c1cccc2nonc12 (configuration not stated)
inactive: outcome [1] | outcome [2] | outcome [20] | outcome [4] | outcome [6] | outcome [7] | outcome [10] | outcome [11] | outcome [12] | outcome [13] | outcome [14] | Potency [15] | outcome [16] | outcome [17] | Potency [18] | Potency [19]

CCCCCCCC1CCCC1=O (configuration not stated)
inactive: outcome [1] | outcome [2] | outcome [20] | outcome [4] | outcome [6] | outcome [9] | outcome [10] | outcome [11] | outcome [12] | outcome [13] | outcome [14] | Potency [15] | outcome [16] | outcome [17] | Potency [18] | Potency [19]

Cc1onc(-c2c(Cl)cccc2Cl)c1C(=O)Cl
inactive: outcome [1] | outcome [2] | outcome [20] | outcome [4] | outcome [6] | outcome [7] | outcome [9] | outcome [10] | outcome [11] | outcome [12] | outcome [13] | outcome [14] | Potency [15] | outcome [16] | outcome [17] | Potency [18] | Potency [19]

OCCCCCO
inactive: outcome [1] | outcome [2] | outcome [20] | outcome [4] | outcome [6] | outcome [9] | outcome [10] | outcome [11] | outcome [12] | outcome [13] | outcome [14] | Potency [15] | outcome [16] | outcome [17] | Potency [18] | Potency [19]

CC(=O)Nc1ccc(OCC(O)CNC(C)C)cc1 (configuration not stated)
inactive: outcome [1] | outcome [2] | outcome [20] | outcome [3] | outcome [4] | outcome [5] | outcome [6] | outcome [7] | outcome [8] | outcome [9] | outcome [10] | outcome [11] | outcome [12] | outcome [13] | outcome [14] | Potency [15] | outcome [16] | outcome [17] | Potency [18] | Potency [19]

CN(C)C(=O)Oc1cccc([N+](C)(C)C)c1
inactive: outcome [1] | outcome [2] | outcome [20] | outcome [3] | outcome [5] | outcome [6] | outcome [7] | outcome [8] | outcome [9] | outcome [10] | outcome [11] | outcome [12] | outcome [13] | outcome [14] | Potency [15] | outcome [16] | outcome [17] | Potency [18] | Potency [19]

CCCCCCCCCC[N+](C)(C)[O-]
inactive: outcome [1] | outcome [2] | outcome [20] | outcome [4] | outcome [6] | outcome [7] | outcome [9] | outcome [10] | outcome [11] | outcome [12] | outcome [13] | outcome [14] | Potency [15] | outcome [16] | outcome [17] | Potency [18] | Potency [19]

C=C(C)C(=O)OCC(O)CO (configuration not stated)
inactive: outcome [1] | outcome [2] | outcome [20] | outcome [3] | outcome [4] | outcome [5] | outcome [6] | outcome [7] | outcome [8] | outcome [9] | outcome [10] | outcome [11] | outcome [12] | outcome [13] | outcome [14] | Potency [15] | outcome [16] | outcome [17] | Potency [18] | Potency [19]

C[N+]1(C)CCCC(OC(=O)C(O)(c2ccccc2)c2ccccc2)C1 (configuration not stated)
inactive: outcome [1] | outcome [2] | outcome [20] | outcome [3] | outcome [5] | outcome [6] | outcome [7] | outcome [8] | outcome [10] | outcome [11] | outcome [12] | outcome [13] | outcome [14] | Potency [15] | outcome [16] | outcome [17] | Potency [18] | Potency [19]
